# Data from ChEMBL document CHEMBL4513216, “Probing the Open Global Health Chemical Diversity Library for Multistage-Active Starting Points for Next-Generation Antimalarials” (ACS Infect Dis, 2020).
# The campaign covered roughly 69,000 compounds. About 8,600 (12%) showed an effect of 50% or more. What follows is part of a selection rich in strong results, with near analogues and random picks from the rest.
# Tested on: Plasmodium berghei
# Experiment: Screen against P. berghei liver stage (PbLuc), transformed with Luciferase, at 10uM
# Format: functional, HepG2
# Details: tested at 10 uM
row,SMILES,INHIBITION
1,O=C(N[C@@H]1CCC[C@@H](n2ccnc2)[C@@H]1O)c1ccc2c(c1)CCCC2,38.2%
2,O=C(Nc1ccc2c(c1)OCO2)N1CCN(CCc2ccccc2)CC1,60.9%
3,CN1CCOC(C)(C(=O)N2CCSCC2)C1 (stereo not drawn),18.3%
4,CNC(=O)[C@@]12CCO[C@@H]1CCN(S(=O)(=O)c1ccccc1F)C2,52%
5,CSc1cc2c(cc1NC(=O)NCC(=O)N(C)C)OCCO2,35.9%
6,CCc1c(C)nc(-n2nc(C3CC3)cc2NC(C)=O)[nH]c1=O,93.7%
7,CC(C)c1nnc(CN2CCC3(CC2)Nc2ccccc2NC3=O)o1,-20.7%
8,COc1ccc(C[C@H]2CN(C(=O)c3cnoc3)CC[C@@H]2OC)cc1,-50.4%
9,Cc1cc(C)c(CNC(=O)NCC2Cc3ccccc32)c(=O)[nH]1 (stereo not drawn),0.342%
10,COC(=O)c1ccc2c(c1)CCCN2S(=O)(=O)c1cn(C)c(C)n1,2.25%
11,CCOc1cc(F)ccc1NC1CCN(CC(F)(F)F)C1=O (stereo not drawn),-6.51%
12,CCOc1cc(Cl)ccc1CNC(=O)c1ccc(=O)n(C)c1,39.3%
13,CS(=O)(=O)N1CC2(CCN(C3COC3)C2)Cc2ccccc21 (stereo not drawn),55.7%
14,COc1ccc(CN2CCC(C(N)=O)C2)c(Br)c1OC (stereo not drawn),-0.87%
15,Cc1ccc2c(c1)C1(CCNCC1)CC2OCC1CC1 (stereo not drawn),-26.5%
16,CC1CN(C)c2ccccc2CN1C(=O)NCc1ccon1 (stereo not drawn),4.6%
17,Cc1cnc(N2CCC(c3ccccc3)CC2)nc1-c1ccnn1C,68%
18,COCCn1c(-c2cccc(OC)c2)cnc1NC(=O)NCC(C)C,25.1%
19,Cc1csc(CNC(=O)NC(C)c2ccc3c(c2)OCCO3)n1 (stereo not drawn),44.9%
20,CC(C)n1cc(CN(Cc2ccsc2)CC2CCCO2)cn1 (stereo not drawn),12.9%
21,COCC(=O)N1CCC(c2cc(N(C)C)cc(C)n2)CC1,44.3%
22,Cc1cc(C(=O)N2CCN(c3nc4c(C(C)C)cccc4s3)CC2)no1,90.4%

row,SMILES,INHIBITION
1,Cc1ccc(CN2CCc3ncnc(-c4ccoc4)c3CC2)o1,-8.28%
2,CN(CC(=O)N1CCC(N(C)c2ccccc2)CC1)c1cnccn1,9.9%
3,CN(Cc1cccs1)C(=O)CS(=O)(=O)Cc1ccc(Cl)c(Cl)c1,62.2%
4,CCCN1CCC(N2CCC(Cn3cc(CC(C)O)nn3)CC2)CC1 (stereo not drawn),25.3%
5,Cc1cncnc1C1CCN(CCO)CC1,-20.6%
6,Clc1ccc2oc(C3CCN(Cc4nc(C5CC5)no4)CC3)nc2c1,42.6%
7,Cc1cnc(CN2CCOC(Cn3nc(C)cc3C)C2)cn1 (stereo not drawn),32.9%
8,Cc1nc(C)n(CC(=O)N2CCc3ncc(Cl)cc3C2)n1,8.72%
9,O=C(NCCSC1CCCC1)c1cc(Cl)ccn1,-45%
10,Cc1cc(CNCC2(O)CCOCC2)ccc1F,76.8%
11,O=C(C1CCOCC1)N1CCC2(CCN(Cc3nccs3)CC2)CC1,18.3%
12,Cc1ccccc1OCCCC(=O)NC(C)c1nnc2n1CCC2 (stereo not drawn),-24.2%
13,COc1cc(CNCC(O)c2ccc(C)cc2)cc2c1OCO2 (stereo not drawn),-5.25%
14,Cc1cccc2c1ccn2CCC(=O)O,17.6%
15,c1cnc(N2CCCn3nnc(COCC4CC4)c3C2)nc1,18.7%
16,CCSc1ccc(C(C)NC(=O)CCS(C)(=O)=O)cc1 (stereo not drawn),2.91%
17,NC(=O)c1cccc(CN2CCOC(Cn3cccn3)C2)c1 (stereo not drawn),30.2%
18,Cc1ccc(C2NC(=O)c3cc(C(C)C)sc3N2)cc1 (stereo not drawn),-4.92%
19,COCCC(=O)N1CCC2(CCCN2Cc2ccccc2)C1 (stereo not drawn),-22.5%
20,CN1CCC(n2cc3nc(N)[nH]cc-3c2=O)CC1,43.3%
21,c1nc(N2CCOC(Cn3cncn3)C2)c2sccc2n1 (stereo not drawn),49.4%
22,CN(C)C(=O)C1CCc2nnc(C(C)(C)C)n21 (stereo not drawn),-7.25%

row,SMILES,INHIBITION
1,CCC(C)N(Cc1cccnc1)C(=O)c1ncccc1O (stereo not drawn),39.9%
2,O=C(c1ccncc1F)N1CCc2ncnc(-c3ccncc3)c2CC1,-7.39%
3,O=c1occ(CN2CCCCCC2)c(O)c1CN1CCOCC1,-28.7%
4,O=C(CCC(F)(F)F)N1CCN(Cc2ccncc2)[C@@H]2CS(=O)(=O)C[C@@H]21,42.1%
5,Cc1cccc(OCCSCCn2nc3ccccn3c2=O)c1,22%
6,Cn1nc(CNC(=O)C2CC2)cc1C1CC1,-62.4%
7,OCCN1CCN(Cc2coc(-c3ccc(Cl)cc3)n2)CC1,11.6%
8,c1cncc(COCc2nnc3n2CCN(Cc2ccco2)C3)c1,53.4%
9,CCc1ccc(CN2CCC3(CC2)CC(N2CCN(C)CC2)CO3)cc1 (stereo not drawn),45.5%
10,COc1ccc(OCCc2cc(C3CNCCO3)nn2C)cc1 (stereo not drawn),-5.8%
11,CC(C)c1nc(CN(C)Cc2ccc(O)c(Cl)c2)cs1,17.1%
12,CN(C)CCN(C)C[C@@H]1CN(C(=O)NC2CCCC2)C[C@@H]1CO,27.4%
13,CSc1cc2c(cc1NC(=O)NCCn1ccnc1)OCCO2,64.6%
14,CC(C#N)CN(C)C(=O)CCNC(=O)C(C)(C)C (stereo not drawn),-6.91%
15,Cc1nc(N(C)C)nc(-c2cccc(-c3ccn(CCCO)n3)c2)c1C,14.9%
16,CN1CCN(C(=O)Cn2ccc3c(Cl)cccc32)CC1,-13.6%
17,CC(=O)N1CCCN(C(=O)NC(C)c2csc3ccccc23)CC1 (stereo not drawn),21.8%
18,CC(C)N1CCCC(CNC(=O)CN(C)S(=O)(=O)c2ccccc2)C1 (stereo not drawn),-3.21%
19,CNC(=O)[C@@H]1C[C@@H](N)CN1c1nnc(-c2ccccc2)s1,74.9%
20,CC(C)N1CCC2(CC1)CC(CC(N)=O)c1ccc(F)cc12 (stereo not drawn),58.7%
21,CNC(=O)C1CCN(C(=O)NCCc2ccc(Cl)s2)CC1,23.5%
22,Cc1cc(NCC(C)C)ccc1C(=O)N(C)C,21.5%

row,SMILES,INHIBITION
1,Fc1cc(CCNc2ccc3nccn3n2)c2c(c1)COCO2,48.2%
2,COc1c(C)cnc(CN2CCCC(c3noc(C4CC4)n3)C2)c1C (stereo not drawn),17.1%
3,CN(Cc1nc(Cc2cccc(C(F)(F)F)c2)no1)CC1CCCCO1 (stereo not drawn),42.1%
4,Cc1ccc(CN2CC[C@@H](O)[C@@H]2Cc2cnn(C)c2)o1,22.9%
5,CS(=O)(=O)NC[C@H]1OC[C@H]2CN(CCc3ccccc3)CC[C@H]21,2.7%
6,COC(=O)c1ccc(C(=O)NCc2ccc(Br)cc2)cn1,45.8%
7,O=C(Cc1ccc(F)cc1)N1CCn2c(Cn3cncn3)cnc2C1,57.9%
8,CN1CCC(NC(=O)NCCNc2ccccn2)CC1,16.1%
9,Cc1nc(-c2ccc(S(=O)(=O)N3CCC4(CC3)OCCO4)cc2)co1,48.4%
10,CN1CCN(S(=O)(=O)c2cccc(F)c2)Cc2cccnc21,65.7%
11,CC(C)CN1CCCC1c1ccc(C(=O)Nc2cc[nH]n2)s1 (stereo not drawn),22.3%
12,O=C(NC1CC1)[C@H]1C[C@@H]2CCN(Cc3ccc4c(c3)OCO4)C[C@@H]2O1,61.1%
13,CCN(CC)CCNc1nc(C(C)C)nc2c(C)nn(CC)c12,44.9%
14,COCCN1CC(c2cc(O)nc(NC(C)C)n2)CC1=O (stereo not drawn),-17.7%
15,CCC(O)CN1CCN(C(=O)c2cccc3[nH]ncc23)CC1 (stereo not drawn),-29.8%
16,COCc1nc(NC(C)Cc2cc(C)n[nH]2)c2cnn(C)c2n1 (stereo not drawn),25.4%
17,CC(NCc1cnc(N2CCOCC2)nc1)c1ccc(Cl)s1 (stereo not drawn),51.8%
18,CC(C)NC(=O)CCN1CCCC1c1cccc2c1OCCO2 (stereo not drawn),35.4%
19,O=C1OCCC1N1CCN(c2ccc(O)cc2)CC1 (stereo not drawn),43.1%
20,Cc1cnn(CC2CN(c3ccc(C#N)cn3)CCO2)c1 (stereo not drawn),21%
21,Cc1cnn(CC2CN(c3ncnc4[nH]ccc34)CCO2)c1 (stereo not drawn),19.4%
22,Cn1c(CCNc2nccnc2C#N)nc2cc(Cl)ccc21,32.3%

row,SMILES,INHIBITION
1,COc1cc(F)ccc1NC(=O)NC(C)C(=O)NC(C)(C)C (stereo not drawn),50.1%
2,Nc1ncnc2nc(C3CCN(C(=O)Cc4ccccc4)C3)ccc12 (stereo not drawn),6.3535%
3,CCc1nc(C)c(C(=O)N2C[C@@H](C(=O)O)[C@H](C3CC3)C2)s1,63%
4,O=C(COCc1nc(-c2ccncc2)no1)N1CCCC1,16.8%
5,CCc1c(C(=O)O)nnn1-c1cccc(C)c1C,6.09%
6,CC(C)N(CC(=O)Nc1cccc(C#N)c1)C1CC1,54.8%
7,Cc1cnc(CC2COCCN(C(=O)c3cncs3)C2)cn1 (stereo not drawn),21.5%
8,Cc1ccc(SC2CCCC2)c(C(=O)NCCO)c1,90.7%
9,Cc1cc2ccccc2n1CCC(=O)N1CCCC2(CC1)CNC(=O)O2 (stereo not drawn),65.7%
10,Cc1ccccc1C1(C(=O)N2CCCC(n3cncn3)C2)CC1 (stereo not drawn),27.8%
11,Cc1oc(-c2nc(C#N)c(NC(C)C)o2)cc1S(=O)(=O)N1CCCCC1,60.1%
12,COCCOc1ccnc(-c2noc([C@@H]3CCCN3CC3CC3)n2)c1,18.4%
13,CC(C)(C)n1ncc(NCCc2ccccc2C(F)(F)F)c(Cl)c1=O,76.6%
14,C[C@@H]1CN(Cc2nc(Cc3ccccc3F)no2)C[C@H](C)O1,3.93%
15,Cc1cc2ccccc2n1CC(=O)N[C@@H](C)C(=O)O,4.93%
16,Cc1cc2c(cc1NC(N)=O)OCO2,43.2%
17,Cc1cccc(Sc2nccn(C)c2=O)c1,20.3%
18,COc1ccc(CNCC2CNc3ccnn3C2)cn1 (stereo not drawn),25.1%
19,CC(C)c1noc(OCc2cccc(S(=O)(=O)N(C)C)c2)n1,37.8%
20,Cc1cc(CN(C)C(=O)C2CC(c3cccc(F)c3)=NO2)no1 (stereo not drawn),7.24%
